HEK293 tox = Cytotoxic Profiling in HEK 293 Cell Line of Diverse Libraries Using Quantitative High-Throughput Screening. HEK 293 viability, ATP luminescence (CellTiter-Glo), 48-72 h. Potency, µM (titrated, usually from 115 µM), without a hit: at the top dose activity change, negative = cytotoxicity, hits mostly inhibitors. 94,000 tested, 6.6% active; note: nearly all actives have a fitted effect of over 60% in size
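Cells seeded first (HEK 293, 250 cells/well), then compound added by pintool. Incubation ran 48 or 72 hr at 37 degree Celsius. CellTiter-Glo was added and luminescence imaged after 10 min at room temperature.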
FLuc inh = Firefly luciferase inhibition profiling of diverse chemical library using quantitative high-throughput screening; Luciferin 4-monooxygenase (Photinus pyralis), P08659; purified P. pyralis luciferase, luminescence, biochemical; Potency, µM (series often up to 115 µM), most hits filed as inhibitors; 76,000 tested, 2.5% active; AID 1347043, 2019; note: nearly all actives have a fitted effect of over 65% in size
Target sequence (P08659 whole entry, looked up): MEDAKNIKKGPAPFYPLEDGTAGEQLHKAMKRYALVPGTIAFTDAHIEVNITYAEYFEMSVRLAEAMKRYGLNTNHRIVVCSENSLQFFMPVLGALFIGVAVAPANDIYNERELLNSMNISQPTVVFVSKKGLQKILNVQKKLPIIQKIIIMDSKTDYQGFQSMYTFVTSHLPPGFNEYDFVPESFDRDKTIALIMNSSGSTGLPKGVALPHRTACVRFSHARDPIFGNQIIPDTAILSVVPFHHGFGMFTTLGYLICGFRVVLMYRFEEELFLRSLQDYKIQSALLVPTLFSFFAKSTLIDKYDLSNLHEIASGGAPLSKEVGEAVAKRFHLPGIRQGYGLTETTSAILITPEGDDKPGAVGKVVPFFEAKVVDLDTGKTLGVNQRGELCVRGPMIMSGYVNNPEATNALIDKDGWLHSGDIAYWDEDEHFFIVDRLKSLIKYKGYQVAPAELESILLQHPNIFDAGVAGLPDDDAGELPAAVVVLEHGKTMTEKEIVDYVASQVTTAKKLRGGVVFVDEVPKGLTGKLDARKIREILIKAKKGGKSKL
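Biochemical qHTS: compound (6-point titration) added to 10uM D-luciferin plus 10uM ATP in Tris acetate pH 7.5 buffer with Mg, Tween-20 and BSA, then purified enzyme at 10nM; light output imaged.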
hNpr1 antagonist = Natriuretic polypeptide receptor (hNpr1) antagonism - Primary qHTS; HEK293 hNpr1 GloSensor cGMP, ANP-stimulated luminescence; Potency, µM (highest dose often 46.3 µM), without a hit: top-dose activity change, negative = inhibition, hits mostly inhibitors; 76,000 tested, 1.6% active; calls by dose curve; note: nearly all actives have a fitted effect of over 60% in size
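HEK293 cells stably expressing human Npr1 and cGMP GloSensor pGS-40F, loaded 2 h with 2% GloSensor reagent, given compound 30 min at room temperature. Luminescence read before and 20 min after 0.1 nM hNppA.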
GPT2 inh = Primary qHTS assay for inhibitors of Glutamate pyruvate transaminase 2 (GPT2); Recombinant GPT2, coupled pyruvate oxidase/HRP Amplex Red fluorescence; Potency, µM (highest dose often 57.7 µM), inactives show at the top dose activity change, negative = inhibition, most hits filed as inhibitors; 100,000 tested, 0.25% active; AID 1671188, 2021; note: nearly all actives have a fitted effect of over 60% in size
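GPT2 10ng/uL, a-KG 250uM, L-Ala 2mM, HEPES pH7.5 + 0.0001% Tween; 30 min RT. Then Amplex mix (PO/HRP/ThPP), 30 min RT dark, fluorescence. AOA 50uM used as positive control.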
3T3 cytotox = Cytotoxic Profiling in NIH 3T3 Cell Line of Diverse Libraries Using Quantitative High-Throughput Screening; NIH 3T3 viability, CellTiter-Glo ATP luminescence, 48-72 h; AID 1345082, 2018; Potency, µM (top dose mostly 96.7 µM), without a hit: at the top dose activity change, negative = cytotoxicity, actives largely listed as inhibitors; 94,000 tested, 4.3% active; note: nearly all actives have a fitted effect of over 55% in size
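NIH 3T3 cells at 400 cells/well received 23 nL of compound by pintool and were incubated 48 or 72 h at 37 °C. Viability was read as ATP-coupled CellTiter-Glo luminescence.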
The depositor's hits bear a star; i = inactive; u = inconclusive; x = not tested or not shown; ! = a repeat was not active; [ ] = remark or other dose. Only some compounds are listed: those with a hit (about 10% of all), similar ones and a draw of the others. Unless noted, calls come from the whole dose curve; as a rule, active = well fitted curve in the direction sought with a large enough effect; inconclusive = small, poorly fitted or top-dose-only effect, or another doubt; inactive = no such curve, though single readings can be large; an effect the other way counts as inactive or inconclusive. % is set by controls: 0 for no effect and ±100 for the full control effect; potency is the fitted concentration of half-maximal effect.

SMILES | HEK293 tox | FLuc inh | hNpr1 antagonist | GPT2 inh | 3T3 cytotox
COc1cccc(-c2cccc(C(=O)N3CCCC3C(=O)N3CCN(C(C)=O)CC3)c2)c1 (configuration not stated) | i | x | x | -4% | -21%
O=C(NCC(=O)N1CCOCC1)c1ccc(-c2cccc(C(F)(F)F)c2)cc1 | u | x | x | 0% | u
CN(c1ccccc1)c1ccc2nnc(-c3cc(C(=O)NCc4ccncc4)ccn3)n2n1 | 71µM* | i | -6%[70.6 µM] | 3%[88.5 µM] | u
CC(=O)N1CCC(C2CCN(Cc3cccc(C)c3)C2)CC1 (configuration not stated) | -24% | i | -6% | i | -7%
COC(=O)[C@@H]1C2CC3c4[nH]c5ccccc5c4CCN3CC2CC[C@@H]1O (some centres not stated) | x | x | x | i | x
CN(C)c1ccc2ncc(Nc3ccc(Cl)cn3)n2n1 | u | i | -17%[70.6 µM] | u | 112µM*
COc1ccccc1C(=O)N1CCCN(c2nnc3cccc(C)n23)CC1 | -2% | i | 2% | -1% | i
CCNC(=O)N[C@@H]1C=C[C@@H](c2c(C)nn(-c3ccc(C(C)(C)C)cc3)c2C)C1 | 35µM* | u | 32µM* | i | u
O=C(NC1CC1)c1cn2cc(-c3ccc(F)cc3)sc2n1 | u | x | x | -13%[88.5 µM] | u
O=C(Nc1ccc(Oc2ccccc2)cc1)N[C@H]1CO[C@H]2[C@@H]1OC[C@H]2OC(=O)Nc1cccc2ccccc12 | 18µM* | i | u | u | u
NC(=O)c1cccc(-c2ncc3c(n2)OCCN(c2ccccc2)C3=O)c1 | u | 45µM* | 1%[70.6 µM] | 3%[88.5 µM] | u
COc1ccccc1C(=O)N1CCC(C(=O)N2CCC(N3CCOC3=O)CC2)CC1 | -2% | x | x | i | -4%
CC(C)C[C@@H]1N[C@H](C(=O)N2CCOCC2)Cc2cn(CC3CC3)c3cccc1c23 | 89µM* | i | -14%[70.6 µM] | u | u
COc1ccc(-c2nc(-c3ccccc3)nc3c2CN(C(=O)Cc2ccccn2)CC3)cc1 | u | i | -1% | 4% | u
CC(C)C[C@@H]1N[C@H](C(=O)NC2CCC2)Cc2c[nH]c3cccc1c23 | 45µM* | i | 3%[70.6 µM] | 1%[88.5 µM] | 50µM*
COc1ccc(F)cc1-c1cccc(C(=O)NCCNC(=O)c2ccccn2)c1 | u | x | x | 3% | u
Cc1cc2nc3n(c(=O)c2n1CC(=O)NCc1ccccc1Cl)CCCCC3 | u | i | 1% | i | -20%
COc1ccc(-c2noc(-c3cccn3CC(=O)N(C)c3ccccc3)n2)cc1F | 7% | i | -1% | i | i
COc1ccc(-c2cc(N3CCC(NC(=O)Cc4cccc(OC)c4)CC3)n[nH]2)cc1 | u | i | -7% | -6% | u
CC(=O)NC1(C)CCN(Cc2cccc(-c3ccc4c(c3)OCCN4C)c2)C1 (configuration not stated) | u | 22µM* | u | -19%[88.5 µM] | 89µM*
CC(C)(C(=O)N1CCc2[nH]nc(-c3ccc(F)c(F)c3)c2C1)n1cccc1 | u | i | -23% | 3% | u
O=C(NCCn1ccn2nc(-c3ccc(F)cc3)cc2c1=O)c1ccsc1 | u | i | -6% | i | -11%
O=[S+]([O-])(c1cccs1)N1CCCC2(CC(Cc3ccccc3)=NO2)C1 (configuration not stated) | u | i | 0% | i | -28%
C[C@H](C(=O)N(C)CCC#N)C1CC[C@@]2(C)Cc3sc(NC(=O)C4CC4)nc3[C@@H](C)[C@@H]2[C@H]1O (some centres not stated) | -2% | u | -11% | 2% | -10%
CN(C(=O)c1ccc(C(F)(F)F)cc1)C1CCCc2ccccc21 (configuration not stated) | u | u | -2%[70.6 µM] | -3%[88.5 µM] | 50µM*
SMILES | HEK293 tox | FLuc inh | hNpr1 antagonist | GPT2 inh | 3T3 cytotox
Cc1ccccc1C(=O)N1CCN(C(=O)c2cccc(-c3ccccn3)c2)CC1 | u | x | x | i | u
Cc1nn2c(c1-c1ccccc1N1CCCC1)N(C(=O)COc1ccccc1)CCC2 | 71µM* | i | -14%[70.6 µM] | 1%[88.5 µM] | u
O=C(NC1CCN(Cc2ccc(-c3ccsc3)cc2)C1)c1ccncc1 (configuration not stated) | 40µM* | x | x | i | u
COCC1CN(C2CCC2)CC12CCN(C(=O)c1ccccc1C)CC2 (configuration not stated) | u | i | -17% | i | u
Cc1noc2c(-c3cccnc3NCCN3CCOCC3)cc(-c3ccccc3)nc12 | u | i | 0%[70.6 µM] | 1%[88.5 µM] | u
Cc1ccc(-n2c(C3CCN(C(=O)Cc4ccccc4Cl)CC3)n[nH]c2=O)cc1 | -1% | i | -2% | i | u
Cn1ncc2c(C(=O)NCC3CCCCCC3)cc(-c3ccccc3F)nc21 | 32µM* | x | x | x | u
CN(C)c1ccc2ncc(Nc3cc(F)cc(N4CCOCC4)c3)n2n1 | u | u | 2%[70.6 µM] | i | u
O=C(N[C@@H]1CN(c2ncccn2)C[C@H]1CO)c1ccc2c(c1)OCO2 | -1% | i | 0% | i | -15%
CC1=C[C@@H](CNC(=O)Cn2cnnn2)[C@H](C(C)C)C[C@H]1Cc1nc2ccccc2n1C | u | i | u | 4%[88.5 µM] | 89µM*
Cc1ccccc1CCC1CCCN(C(=O)C2(C)CC2)C1 (configuration not stated) | 22µM* | u | -7% | i | u
OCc1cccc(-c2ccc3ncc(Nc4cccc(F)c4)n3n2)c1 | 56µM* | i | -24%[70.6 µM] | u | 28µM*
Cn1nc(C(=O)NCc2cccnc2)c2c1CN(C(=O)CC1CCCCC1)C2 | -27% | x | x | 4% | -29%
CC(C)CCN1CCOc2cc(C(=O)NCCOc3ccccc3)ccc2C1 | 100µM* | i | -11%[70.6 µM] | i | u
CCn1nc(C)c(-c2cc(C(=O)N3CCC(CCOc4ccccc4OC)C3)no2)c1C (configuration not stated) | 45µM* | i | -6% | -2% | u
OC[C@@H]1CN(C2CCC2)C[C@H]1c1nc(-c2ccncc2)no1 | -15% | 45µM* | 2% | i | -3%
CC(C)c1ccc(CC(=O)N2CCCc3ncc(C(=O)NCCN(C)C)cc32)cc1 | u | i | 5%[70.6 µM] | i | 100µM*
COc1cccc(C(=O)N2CCC(n3cc(-c4nc(-c5ccccc5)no4)nn3)C2)c1 (configuration not stated) | u | u | 11µM* | i | u
O=C(NC1CCCCC1)O[C@@H]1CO[C@H]2[C@@H]1OC[C@@H]2n1nnnc1Sc1ncccn1 | -11%[172 µM] | i | 6%[70.6 µM] | i | -8%[174 µM]

From PubChem
